# Source: PubChem
# Only a sample is shown.
# aSyn 5UTR act: Activators via SNCA 5'UTR binding, MLPCN; activity score, % (tested at 7.5 µM), hits read low; actives 7.1% (n = 300,000); alpha-synuclein 5'UTR reporter, activators screen; in the data active means activity score below about -60%
# An asterisk follows results filed as active.
SMILES,aSyn 5UTR act
Cc1ccc(S(=O)(=O)NC(=O)Nc2ccc(N(C)C)cc2)cc1,-111*
CCC1S/C(=N/C(=O)NC2CCCCC2)NC1=O (stereo not given),-86*
CC(C)c1cc(CNC(=O)CCc2nnc(CCCc3ccccc3)o2)on1,-77*
CSc1ccccc1NC(=O)COc1ccc(Cl)cc1C,-63*
COc1ccc(C(=O)Cn2c(=N)n(C)c3ccccc32)cc1,-62*
CSc1nc2ccc(NC(=O)c3ccco3)cc2s1,-134*
O=C(N/N=C/c1ccc([N+](=O)[O-])cc1)c1[nH]ncc1Br,-68*
O=C(CSc1nccc(=O)[nH]1)Nc1ccc2c(c1)OCCO2,-139*
CCOc1ccc(C2Sc3ccccc3NC3=C2C(=O)OC3)cc1 (stereo not given),-78*
COc1ccc(NC(=S)N/C(=N/S(=O)(=O)c2ccc(C)cc2)c2ccccc2)cc1,-146*
O=C(N/N=C/c1cc([N+](=O)[O-])ccc1Cl)c1cnccn1,81
CNC(=S)N/N=C/c1ccc(N(C)C)cc1,-89*
CC(C)CNC(=O)c1cc(-c2ccc(Cl)c(Cl)c2)on1,-118*
c1ccc(-c2nnc(-c3ccncc3)o2)cc1,-89*
C[C@H](NC(N)=O)C(=O)Nc1ccc(OCc2ccccc2)cc1,-92*
NC(=O)c1sc2nc3c(c(-c4ccc(Cl)cc4)c2c1N)CCCC3,66
COc1ccc2cc(/C(C)=N/NC(=O)C3CC3)ccc2c1,-135*
CCn1c(COc2ccccc2C)nc2ccccc21,-131*
COc1ccc2cc(C(=O)C3CCCN(C(=O)CCc4ccccn4)C3)ccc2c1 (stereo not given),-93*
O=C(c1cc(-c2cccs2)on1)N1CCOCC1,-169*
CCOC(=O)c1c(C)nc(-c2ccccc2)nc1N,-120*
Cc1nc(-c2cc(-c3ccc(Cl)cc3)no2)cs1,-137*
Nc1nc(CSc2ncn(-c3ccccc3)n2)cs1,-154*
Cc1cccc(NC(=O)Nc2ccc(Cl)cc2)n1,-99*
COc1ccc(C(=O)CNc2ccccc2C#N)cc1,-93*
SMILES,aSyn 5UTR act
O=C(Nc1ccccc1F)NC1CCCCCCC1,-115*
CS(=O)(=O)c1cccc(C(=O)Nc2ccc3c(c2)OCCCO3)c1,-101*
N#C/C(=N\Nc1ccccc1[N+](=O)[O-])C(=N)N1CCCCC1,-112*
CN(C)S(=O)(=O)Oc1cccc(C(=O)Nc2ccccc2Cl)c1,-91*
CCOc1ccc(NC(=S)Nc2cccc3cnccc23)cc1,-89*
O=[N+]([O-])c1cccc2ccc(/C=C/c3ccc(F)cc3)nc12,-291*
Cc1snc2sc(C(=O)c3ccc(Br)cc3)c(N)c12,-101*
Cc1ccc(CNC(=O)C2CC(c3cccc([N+](=O)[O-])c3)=NO2)o1 (stereo not given),-88*
O=C(c1cc(Br)c(Br)s1)N1CCN(c2ccccn2)CC1,-65*
CC1CCCN(C(=O)COC(=O)c2n[nH]c3ccccc23)C1 (stereo not given),-140*
Brc1ccc(-c2csc(-c3ccncc3)n2)cc1,-195*
COc1cccc(C(=O)O/N=C(\N)c2ccc([N+](=O)[O-])cc2)c1OC,-208*
O=C(Nc1ccccc1O)c1ccccc1O,-133*
Cc1ccc(OCc2ccc(C(=O)Nc3nc4ccccc4n3Cc3ccccc3)o2)c([N+](=O)[O-])c1,61
Cc1ccc(NC(=O)NCC2CC2(Cl)Cl)cc1 (stereo not given),-165*
O=C(/C=C/Nc1ccccc1C(=O)O)c1cccs1,-72*
CC(=O)O[C@H]1C(=O)[C@@]2(C)C([C@H](OC(=O)c3ccccc3)[C@]3(O)C[C@H](OC(=O)[C@H](O)[C@@H](NC(=O)c4ccccc4)c4ccccc4)C(C)=C1C3(C)C)[C@]1(OC(C)=O)CO[C@@H]1C[C@H]2O (stereo not given in full),102
COc1ccc2c(c1)O[C@@H](c1cccc(C(F)(F)F)c1)[C@H](O)C2=O,62
Cc1nc(-c2ccccn2)sc1C(=O)Nc1ccc(F)cc1F,-127*
CC(=O)Nc1cccc(OCC(=O)Nc2sccc2C(N)=O)c1,-82*
O=[N+]([O-])c1ccc(/C=C/c2ccc3cccc([N+](=O)[O-])c3n2)cc1,-92*
O=C(CN1C(=O)S/C(=C\C=C\c2ccccc2)C1=O)N1CCOCC1,-126*
S=c1[nH]nc(-c2ccco2)n1/N=C/C(Cl)=C/c1ccccc1,-172*
CSc1nc2ccc(NC(=O)c3ccc(F)c(F)c3)cc2s1,-143*
Cc1ccc(-n2nc3c(N4CCC(C(=O)NCCc5cccs5)CC4)nnc(C)c3c2C)cc1,90
SMILES,aSyn 5UTR act
CCN1C(=S)SC(=O)C1=C1C=C(C)N(CCO)C(C)=C1,-165*
CCOC(=O)c1c(C)oc2c1c(C(c1cccnc1)N1CCOCC1)c(O)c1ccccc12 (stereo not given),-245*
Fc1cccc(/C=N/Nc2ccc(Cl)nn2)c1,-116*
O=[N+]([O-])c1cccc(CSc2nc3ccccc3[nH]2)c1,-70*
CC(C)(C)c1cc(C(=O)N/N=C/c2ccccc2O)n(-c2ccccc2)n1,62
COc1ccc(CN2CCN(Cc3cccn3-c3ncccn3)CC2CCO)c(C)c1C (stereo not given),60
CC1CCN(c2nc3ccc(C(=O)N4CCN(Cc5ccc6c(c5)OCO6)CC4)cc3s2)CC1,-156*
CCCNC(=S)Nc1ccc(Nc2ccccc2)cc1,-87*
Cc1[nH]nc2nc(SCC(=O)NCCC3=CCCCC3)n(-c3ccc(Br)cc3)c(=N)c12,75
CCCOc1ccc(/C=C/c2c([N+](=O)[O-])c(=O)n(C)c(=O)n2C)cc1,-130*
O=c1cc(N2CCOCC2)cnn1-c1ccccc1,-123*
C=CCN(C(=O)C1=NN(C2CCS(=O)(=O)C2)C(=O)CC1)c1nc(-c2ccc([N+](=O)[O-])cc2)cs1 (stereo not given),-135*
CCN(CC)c1ccc(/C=N/NC(=O)C2CC2)cc1,-62*
O=C(NC1CCCCC1)c1cc2ccccc2cc1O,-81*
Oc1ccccc1-c1nnc(COc2ccc(Cl)cc2Cl)o1,-170*
CN1CCC(=NNC(=O)C(=O)Nc2ccc(F)cc2)CC1,-92*
Cc1ccc(S(=O)(=O)Cc2ccc(C(=O)N3CCN(c4cccc(C)c4C)CC3)o2)cc1,88
CC1CCC(C(C)C)C(OC(=O)Cn2c(-c3ccccc3)[n+](C)c3ccccc32)C1 (stereo not given),77
O=C(CSc1ncccn1)NCc1cccc(Cl)c1,-65*
NC(=O)C1=NOC(CNc2ncc(C(F)(F)F)cc2Cl)C1 (stereo not given),-72*
CCCN1CCc2c(sc(NC(=S)NC(=O)c3ccccc3)c2C#N)C1,-140*
COc1ccc(NC(=O)Nc2ccc3[nH]ccc3c2)cc1,-112*
CCSc1nnc(Nc2ccc(C)cc2)s1,-161*
COc1ccc(/C=N/N=C(\N)c2nonc2N)cc1OC,-93*
O=C(NCc1csc(-c2cccs2)n1)C1CCCCC1,-67*
SMILES,aSyn 5UTR act
O=C(/C=C/c1ccco1)NC(=S)Nc1nc(-c2ccc(Cl)cc2)cs1,-76*
Cc1c(C(=O)N2CCOCC2)sc2nc(-c3ccccc3)cn12,-123*
O=C(NC(=S)Nc1ccc2oc(-c3cccnc3)nc2c1)c1cccc(Cl)c1,-115*
Clc1ccc(-c2nc(Cc3ccccc3)no2)cc1,-141*
COc1ccc(C2=NCN(c3ccc(C)cc3)C(=S)N2)cc1,-138*
O=C(N/N=C/c1ccccn1)c1c[nH]c2ccccc12,-79*
O=Cc1c(NCc2ccco2)nc2ccccn2c1=O,-89*
Cc1cc(C(=O)N/N=C/c2ccc(C)o2)c2ccccc2n1,65
Cc1ccc(Nc2n[nH]c(C)c2[N+](=O)[O-])cc1,-221*
O=C(NC1CCCCC1)C(=S)NC1CCCCC1,-106*
CCCOc1ccc(-c2nc(N3CCN(C)CC3)c3ccccc3n2)cc1,-135*
CC(O)CNc1nc2sc3c(c2c(=O)n1CCc1ccccc1)CCCCC3 (stereo not given),-72*
O=C1CC(c2ccc3c(c2)OCO3)Sc2nc3ccccc3n21 (stereo not given),-160*
Cc1ccc(C(=O)Nc2ccc3c(c2)OCCO3)cc1,89
Cc1nc2sc(C(=O)OC(C)C)c(N)c2c(C)c1C,-190*
COc1ccc(-c2csc(NC(=O)CSc3nc(C)cs3)n2)cc1,-153*
Cc1cc(C)nc(Nc2ccc(N3CCCC3)cc2)n1,-65*
